# Screens deposited in PubChem BioAssay by The Scripps Research Institute Molecular Screening Center.
# MsrA inhibitor = bovine MsrA enzyme inhibitors, primary screen, biochemical, absorbance, HTS. purified bovine MsrA, absorbance read-out. Methionine sulfoxide reductase A (Bos taurus). hit rate 0.75% among 360,000. inhibition, % at 15.5 µM; in the data active means inhibition above about 4.5%;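 further: 0% = vehicle wells with enzyme and 100% = reference inhibitor wells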
# PP5 inh = PP5 phosphatase inhibitors, primary screen, biochemical, fluorescence; hit rate 0.18% among 320,000; Serine/threonine-protein phosphatase 5 (Homo sapiens), P53041; purified PP5c, OMFP substrate fluorescence; inhibition, % at 6.7 µM;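 active means inhibition above the campaign's mean inhibition across all tested compounds plus 3 SD, cut at about 9.5% in these data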;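 further: 0% = DMSO only and 100% = 100 µM cantharidin control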
# bovine MsrA act = bovine MsrA enzyme activators, primary screen, biochemical, absorbance, HTS | activation, % at 10.6 µM | Methionine sulfoxide reductase A (Bos taurus) | hit rate 0.3% among 360,000 | purified bovine MsrA, absorbance read-out; in the data active means activation above about 7.5%;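 further: 0% = vehicle and 100% = reference activator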
# ZTA counter = blocks Epstein-Barr virus ZTA, an EBNA-1 counter-screen | hit rate 0.15% among 320,000 | inhibition, % at 11 µM | ZTA-DNA binding, fluorescence polarization; in the data active means inhibition above about 33%
# Target sequence (P03206 whole entry, looked up): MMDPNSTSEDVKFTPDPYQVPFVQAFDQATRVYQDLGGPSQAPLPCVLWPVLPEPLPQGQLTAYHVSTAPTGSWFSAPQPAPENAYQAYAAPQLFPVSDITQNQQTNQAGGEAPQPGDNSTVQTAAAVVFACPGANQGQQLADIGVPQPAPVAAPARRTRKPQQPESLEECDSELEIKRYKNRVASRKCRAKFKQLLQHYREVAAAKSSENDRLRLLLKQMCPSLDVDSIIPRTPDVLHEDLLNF
# EBNA-1 inh = EBNA-1 DNA-binding inhibitors, primary screen, biochemical, fluorescence polarization. inhibition, % at 14.8 µM. hit rate 0.34% among 300,000. AID 1950, 2009; in the data active means inhibition above about 28%
# PP1 inh = PP1-alpha phosphatase inhibitors, primary screen, counter-screen for PP5 inhibitor project, biochemical, fluorescence, OMFP substrate, single point | hit rate 0.9% among 320,000 | inhibition, % at 6.7 µM | AID 2235, 2010 | purified PP1alpha;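 active means inhibition above the mean inhibition of all tested compounds plus 3 SD, computed separately for each screening campaign, cut at about 15% in these data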
# Target sequence (P62136 whole entry, looked up): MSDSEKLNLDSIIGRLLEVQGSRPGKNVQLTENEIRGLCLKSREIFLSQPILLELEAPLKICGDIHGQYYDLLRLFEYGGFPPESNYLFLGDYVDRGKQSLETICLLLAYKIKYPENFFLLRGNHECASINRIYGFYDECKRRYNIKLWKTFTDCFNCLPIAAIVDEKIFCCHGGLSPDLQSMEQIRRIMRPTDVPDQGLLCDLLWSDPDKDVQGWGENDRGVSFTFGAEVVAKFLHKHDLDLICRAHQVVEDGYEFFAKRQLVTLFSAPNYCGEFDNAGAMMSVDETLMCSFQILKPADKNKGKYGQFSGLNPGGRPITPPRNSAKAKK
# Active calls of the source: *; / = no result given; + = active, no number. This is a sample that favours compounds with a hit; in the whole collection about 2.3% have one here.
SMILES,MsrA inhibitor,PP5 inh,bovine MsrA act,ZTA counter,EBNA-1 inh,PP1 inh
Cc1ccsc1/C=C1\Oc2cc(OCC(=O)c3ccccc3)ccc2C1=O,1,1,0,-13,21,16*
COc1ccccc1N1CCN(C(=O)c2ccc3c(c2)NC(=O)C(CSCc2ccccc2C)N3)CC1 (stereo unspecified),/,0,/,12,4,23*
Cc1cccc(-n2c(C)cc(C=C(C#N)C#N)c2C)c1,-1,-2,-1,6,5,-1
O=C(O)CCN1CCN(S(=O)(=O)c2ccc3ccccc3c2)CC1,1,0,-5,-2,5,-4
CCN(CC)C(=O)Cn1cnc2sc(C(=O)Nc3cc(OC)c(OC)c(OC)c3)c(C)c2c1=O,2,6,-2,0,6,15*
O=C(O)CCCN1C(=O)/C(=C/C=C/c2ccco2)SC1=S,0,2,-6,88*,45*,24*
CCCCc1c(C)nn(-c2nnc3c4ccccc4n(C)c3n2)c1C,2,0,-14,0,-3,17*
O=C(NCC1OCCCN1S(=O)(=O)c1cc(F)ccc1F)C(=O)NC1CCCCC1 (stereo unspecified),1,1,-4,5,-8,-8
COc1ccc([C@H]2CC(=O)C=C(/C=C/c3ccccc3)C2)cc1OC,4.6*,3,0,4,/,1
CN(C)CCOCCOc1ccccc1-c1ccccc1,0,6,6,4,-6,-4
Cc1cc(/C=C(/C#N)c2cccc(Cl)c2)c(C)n1C,4.6*,3,-4,-14,-10,3
COc1ccc(-c2cnc(OC(C)(C)C)nc2OC(C)(C)C)cc1OC,0,4,-3,-13,1,2
Cc1ccc(-c2csc(=Nc3cccnc3)n2CCCn2ccnc2)cc1C,0,2,-5,-6,8,3
COc1cc(/C=N/NC(=O)c2cccc(NC(=O)c3ccccc3)c2)ccc1O,4.6*,-1,-3,4,5,-5
c1ccc2c(c1)nc(N1CCOCC1)c1nncn12,4.6*,0,-1,-1,-2,-5
COc1cccc(C(=O)Oc2cc3c4c(c2)C(C)=CC(C)(C)N4C(=O)C3=O)c1,0,5,-1,4,-6,17*
O=C(COc1ccccc1)Nc1nnc(-c2ccc(Cl)cc2)o1,1,-4,-1,-8,14,17*
Cc1ccc(Nc2nnc(SCC(=O)c3ccc(Br)s3)s2)c(C)c1,1,3,-2,-3,1,17*
O=[N+]([O-])c1ccc(Nc2cccc(F)c2)nc1,2,0,-11,-3,-17,4
Cc1ccc(NNC(=O)Nc2ccc(Cl)cc2)nn1,0,0,-3,-5,-4,2
O=c1cc(-c2ccccc2)[nH]n1-c1ccc([N+](=O)[O-])cc1,/,4,-4,0,0,16*
Cc1ccsc1/C=C(\C(=O)c1ccc(OC(C)C)cc1)c1nc2ccccc2o1,4.6*,4,-13,-9,4,3
NC(N)=NC(=S)Nc1ccc(Cl)cc1,0,/,0,/,/,/
OCCN1CCN(Cc2cc(Cl)c3cccnc3c2O)CC1,0,4,-3,-3,-10,-5
Cn1c(=O)c(C(=O)COC(=O)c2cc(C3CC3)nc3ccccc23)c(N)n(Cc2ccccc2)c1=O,0,5,/,-7,-1,14
SMILES,MsrA inhibitor,PP5 inh,bovine MsrA act,ZTA counter,EBNA-1 inh,PP1 inh
O=C1C2N=NN(CC(=O)N3N=C(c4ccccc4)CC3c3ccc([N+](=O)[O-])cc3)C2C(=O)N1c1ccccc1 (stereo unspecified),-1,0,/,9,7,16*
CO/N=C/c1ccc(Sc2ccccc2)c([N+](=O)[O-])c1,1,0,-12,9,3,1
CN[C@H](C)C(=O)NC[C@H]1O[C@@H](n2cnc3c(N)ncnc32)[C@H](O)[C@@H]1O,/,/,-5,/,/,/
COc1cc(CO)ccc1OCC(=O)N1CCc2ccccc21,-1,0,-4,-15,1,-1
O=[N+]([O-])c1cc(Cc2ccccc2)cc(C=Nc2ccc(N3CCOCC3)cc2)c1O,/,1,5,77*,40*,9
CCCCN1C2CCCC1CC(NC(=O)C1CCCCC1)C2 (stereo unspecified),-1,2,-2,1,-12,-4
Cc1ccc(-c2cc(C(=O)NCc3ccco3)c3ccccc3n2)o1,1,-4,1,-13,-14,15*
Cc1cc(-c2ccc(NC(=O)[C@@H]3CCCC[C@@H]3C(=O)O)c(C)c2)ccc1NC(=O)[C@@H]1CCCC[C@@H]1C(=O)O,0,0,0,3,10,-2
CCOC(=O)CN1C(=O)S/C(=C/C=C/c2ccc(N(C)C)cc2)C1=O,0,-7,-2,-9,5,2
CC(C(=O)Nc1cccc(S(=O)(=O)N2CCOCC2)c1)N1CCN(c2ccc(F)cc2)CC1 (stereo unspecified),2,1,-2,9,-1,-5
O=c1[nH]c(C2CCN(S(=O)(=O)c3ccc4c(c3)OCCO4)CC2)nc2c1nnn2Cc1c(F)cccc1Cl,0,4,-1,6,-8,17*
CCCCN1CC(COCc2ccccc2)Oc2cccc(NCc3cc(OC)c(OC)c(OC)c3)c2S1(=O)=O (stereo unspecified),0,/,/,/,/,/
CCN(CC)S(=O)(=O)c1cccc(C(=O)N/N=C/c2cccc(O)c2O)c1,1,0,-5,-14,4,16*
Cc1ccc(CN2CC(C(=O)Nc3nnc(SCc4c(Cl)cccc4Cl)s3)CC2=O)cc1 (stereo unspecified),0,4,-8,-13,-3,16*
Cc1nc(C)c(NC(=O)N2CCc3ccccc32)cc1NC(=O)N1CCc2ccccc21,-1,1,-4,0,-9,0
O=C(Nc1ccc(N2CCOCC2)cc1)c1ccc(COc2ccccc2)cc1,1,1,-5,6,-19,16*
NCCC1CCCC(CCN)N1 (stereo unspecified),0,1,-4,+,+,-8
Oc1ccc(/C=N/NC(=S)Nc2cccnc2)cc1O,4,-1,-9,-10,-15,1
O=C(c1cc(-c2ccc(F)cc2)on1)N1CCCc2ccccc21,-2,2,-2,9,8,16*
CCC(C)Nc1nc(-c2c[nH]c3ccccc23)cs1 (stereo unspecified),-1,3,-2,55*,19,2
CO[C@H]1CN(C)C(=O)c2ccc(NC(=O)C3CCC3)cc2OC[C@H](C)N(Cc2ccc(F)cc2)C[C@@H]1C,0,/,/,/,/,/
COc1ccc(CCN2C(=O)N[C@@H](C(C)C)C2=O)cc1,0,1,-4,-19,-6,-3
